In the library only some 3.1% were active in any assay of this set; here they are far more common.
Tau FP inhib: qHTS for Inhibitors of Tau Fibril Formation, Fluorescence Polarization; K18 P301L tau heparin fibrillization, Alexa594 FP, 6 h; Potency, µM (highest dose often 57.7 µM), most hits filed as inhibitors; 280,000 tested, 0.39% active; Microtubule-associated protein tau (Homo sapiens), P10636; note: nearly all actives have a fitted effect of over 55% in size
Target sequence (P10636 561-689 P618L limits assumed): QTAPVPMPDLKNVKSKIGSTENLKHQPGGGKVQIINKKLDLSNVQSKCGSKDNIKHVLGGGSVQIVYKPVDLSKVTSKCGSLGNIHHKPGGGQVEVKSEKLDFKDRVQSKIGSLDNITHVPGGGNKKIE
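Compound effects on tau fibrillization are measured by Alexa 594 fluorescence polarization (ex 555, em 632 nm). K18 P301L tau is used at 15 uM with 0.24 uM labeled tracer, and 20 uM heparin induces aggregation over 6 hr at 37 C.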
Tau fluor cs: Counterscreen qHTS for Inhibitors of Tau Fibril Formation, Fluorescence Polarization; AID 1463, 2008; tau K18 P301L Alexa594 fluorescence, heparin fibrillization; Potency, µM (top dose mostly 57.7 µM); 280,000 tested, 0.93% active; note: nearly all actives have a fitted effect of over 55% in size
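Human K18 P301L tau (15 uM unlabeled plus 0.24 uM Alexa 594-labeled, final) in 100 mM sodium acetate pH 7 was mixed with compound and 20 uM heparin and incubated 6 hr at 37 C.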
Tau fibril ThT: qHTS for Inhibitors of Tau Fibril Formation, Thioflavin T Binding; Microtubule-associated protein tau (Homo sapiens), P10636; recombinant tau K18 P301L (four-repeat tau fragment), heparin-induced fibrillization, ThT fluorescence; Potency, µM (top dose mostly 57.4 µM), actives largely listed as inhibitors; 270,000 tested, 2.1% active; AID 1460, 2008; note: nearly all actives have a fitted effect of over 55% in size
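Aggregation was driven by heparin (20 uM final) acting on recombinant tau […] bearing P301L in 100 mM sodium acetate pH 7; fibrils were detected with Thioflavin T.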
TRb SRC2 PPI: qHTS for Inhibitors of the Interaction of Thyroid Hormone Receptor and Steroid Receptor Coregulator 2; Thyroid hormone receptor beta (Homo sapiens), P10828; TRbeta-SRC2 peptide binding, fluorescence polarization; receptor liganded with 1 µM T3; Potency, µM (doses to about 106 µM), most hits filed as inhibitors; 280,000 tested, 0.065% active; note: nearly all actives have a fitted effect of over 50% in size
Target sequence (P10828 whole entry, looked up): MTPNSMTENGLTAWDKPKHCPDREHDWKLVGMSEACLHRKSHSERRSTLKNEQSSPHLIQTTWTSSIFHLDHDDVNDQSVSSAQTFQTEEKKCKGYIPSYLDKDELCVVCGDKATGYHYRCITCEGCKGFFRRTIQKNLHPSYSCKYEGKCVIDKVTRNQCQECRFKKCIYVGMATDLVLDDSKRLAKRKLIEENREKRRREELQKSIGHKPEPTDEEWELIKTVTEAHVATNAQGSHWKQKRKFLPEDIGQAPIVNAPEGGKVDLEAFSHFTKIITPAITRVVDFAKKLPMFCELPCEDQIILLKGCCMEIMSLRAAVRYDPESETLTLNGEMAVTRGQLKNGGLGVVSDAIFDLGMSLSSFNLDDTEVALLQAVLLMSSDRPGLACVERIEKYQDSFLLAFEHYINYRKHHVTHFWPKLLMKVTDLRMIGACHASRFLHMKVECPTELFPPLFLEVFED
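Fluorescence polarization of 20 nM Texas Red SRC2 peptide with 0.6 uM human TRb ligand-binding domain, in Tris buffer with 1uM T3 and 5% DMSO. Incubated 5 hr ambient; normalized to unbound and bound controls.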
TR SRC2 fluor cs: Total Fluorescence Counterscreen for Inhibitors of the Interaction of Thyroid Hormone Receptor and Steroid Receptor Coregulator 2; Potency, µM (series often up to 106 µM); 280,000 tested, 0.29% active; TRb/SRC2 Texas Red total fluorescence interference; active = well fitted curve in either direction with a large enough effect; inconclusive = small, poorly fitted or top-dose-only effect
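Human TRb ligand-binding domain at 0.6 uM with 20 nM Texas Red SRC2 peptide in Tris buffer containing 1 uM T3 and 5% DMSO, incubated with compound 5 h at ambient temperature. Total fluorescence (555/632 nm) calculated as parallel + 2 × perpendicular.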
Numbers stand for hits; 0 = inactive; ? = inconclusive; - = no result given; ! = not confirmed by another sample; [ ] = dose if it differs, or a comment. Unless noted, calls come from the whole dose curve; as a rule, active = well fitted curve in the direction sought with a large enough effect; inconclusive = small, poorly fitted or top-dose-only effect, or another doubt; inactive = no such curve, though single readings can be large; an effect the other way counts as inactive or inconclusive.

SMILES	Tau FP inhib	Tau fluor cs	Tau fibril ThT	TRb SRC2 PPI	TR SRC2 fluor cs
CCNc1ccc(Br)cc(C(=O)/C=C/c2ccc(Cl)cc2Cl)c1=O	0	0	16µM	0	0
COc1cccc(=O)c2c(C)n(CC(=O)c3ccccc3)c(C)c12	0	?	14µM	0	0
c1cc2c(cc1Nc1nc(-c3ccc4c(c3)OCO4)cs1)OCCO2	0	8.9µM[quencher]	3.2µM	0	0
Cc1cc(O)c(/C=N/OCc2ccc(Cl)cc2Cl)c(=O)o1	0	0	0	0	0
CCc1ccc(OCC(=O)NC(NC(=S)Nc2ccccc2C)C(Cl)(Cl)Cl)cc1 (configuration not stated)	0	0	0	0	0
N#C/C(=C\c1ccc(-c2cc(Cl)ccc2Cl)o1)C(=O)Nc1ccccc1C(=O)O	0	0	7.1µM	0	0
CCCN1C(=O)c2[nH]nc(-c3ccccc3O)c2C1c1ccc(OCc2ccccc2)c(OCC)c1 (configuration not stated)	0	?	0	0	0
c1coc(C2Nc3cccc4cccc(c34)N2)c1	?	7.9µM[quencher]	11µM	0	?
COc1ccccc1NS(=O)(=O)c1cc(NC(=O)c2cccs2)ccc1N1CCCC1	0	?	?	0	0
O=C1C(NS(=O)(=O)c2cccs2)=C(N2CCN(c3cccc(C(F)(F)F)c3)CC2)C(=O)c2ccccc21	0	7.1µM[quencher]	4.5µM	0	0
COc1ccc(-c2nc3sc(CCNS(=O)(=O)c4ccccc4)c(C)n3n2)cc1	?	0	0	0	0
Cc1onc(-c2ccccc2)c1C(=O)Nc1sc2c(c1C#N)CCC2	0	0	?	0	0
CC(=O)Nc1ccc(Nc2nc(C)nc3c2oc2ccccc23)cc1	0	0	?	0	0
Cc1ccc(C)c(C(=O)COc2ccc(C)nc2[N+](=O)[O-])c1	?	?	16µM	0	0
O=C(CCc1nc(-c2ccccc2F)no1)Nc1cccc(C(F)(F)F)c1	?	?	0	0	0
C/C(=N\N=C\c1ccc(N(C)C)cc1)c1cccc([N+](=O)[O-])c1	0	0	1.26µM	0	0
CCOC(=O)C1=C(C)N=C2c3ccccc3C(=O)C2C1c1ccc(Cl)cc1 (configuration not stated)	0	7.9µM[quencher]	?	0	0
Cc1ccc(-n2ncc3c(Nc4cccc(Cl)c4)ncnc32)c(C)c1	25µM	?	0	0	0
O=C(Oc1ccccc1F)c1nc(SCc2ccccc2F)ncc1Cl	0	0	22.4µM	0	0
COC(=O)/C(=C/Nc1ccc(O)cc1)[N+](=O)[O-]	?	?	17.8µM	?	0
O=C1CCC(C(=O)N2CCC(CO)(Cc3ccc(Cl)cc3)CC2)=NN1	0[2.34 µM]	0	0	0	0
N[C@@H](CSS(=O)(=O)O)C(=O)O	17.8µM	0	12.6µM	0	0
COc1ccc(C(=O)Nc2ccc(C3CC3(Cl)Cl)cc2)cc1 (configuration not stated)	0	0	0	0	0
Cc1cc2c(n1-c1ccc(C(=O)NCc3ccc(OC(C)C)cc3)cc1)CCCC2	0	0	0	0	?
O=C(NCc1ccccc1Cl)C1CCCN(C(=O)c2cnn(-c3ccccc3)c2-n2cccc2)C1 (configuration not stated)	0	0	0	0	0
SMILES	Tau FP inhib	Tau fluor cs	Tau fibril ThT	TRb SRC2 PPI	TR SRC2 fluor cs
CCCNC(=O)c1ccc(-n2c(-c3ccccc3)cc3c2CCC(C)C3)cc1 (configuration not stated)	12.6µM	?	0	0	?
Cc1cc(C(=O)NCc2cccs2)ccc1[N+](=O)[O-]	0	0	0	0	0
CNC(=O)c1c(NC(=O)/C=C/c2ccccc2)sc2c1CCC2	0	?	14.1µM	0	0
Cc1nc(-c2ccc(NC(=O)c3ccccc3)cc2)cs1	0[2.34 µM]	0	0	0	0
S=C(NCCC(c1ccccc1)c1ccccc1)Nc1ccc(Cl)cc1	14.1µM	8.91µM[quencher]	0	0	0
O=C(CCc1ccccc1O)N/N=C/c1ccc(Sc2cccc3cccnc23)o1	?	14.1µM[quencher]	0	0	0
Cc1sc(-n2cccc2)c(C(C)NC(=O)Nc2ccccc2Cl)c1C (configuration not stated)	0	0	0	0	0
CC(CCC(=O)O)C1CCC2C3CC[C@@H]4CCCC[C@@]4(C)C3CC[C@@]12C (some centres not stated)	0	0	0	0	0
COc1ccc(Nc2ncnc3sc(-c4ccccc4)cc23)cc1	?	7.9µM[quencher]	?	0	0
CCOc1ccccc1Nc1ccnc2cc(Cl)ccc12	0	0	0	0	?
COc1ccccc1Nc1cc(C(=O)NCCCN(C)c2ccccc2)c2ccccc2n1	0	?	0	0	0
COc1ccc(Nc2cc(C(=O)NCCc3ccccc3)c3ccccc3n2)cc1OC	0	?	0	0	0
CC(C)=CCC/C(C)=C/CO/N=C1/C[C@@H](O)[C@@H](O)[C@@H]2[C@@H]3C(=O)N(Cc4ccc5c(c4)OCO5)C(=O)[C@H]3CC[C@@H]12	0[11.6 µM]	0[11.6 µM]	0[11.5 µM]	0[11.2 µM]	0[11.2 µM]
C[C@H](O/N=C1/[C@H]2O[C@@H]2[C@@H](O)[C@H]2[C@H]1CCn1c(=O)n(-c3ccccc3)c(=O)n12)c1cn([C@H]2COC[C@H]2O)nn1	0[11.6 µM]	0[11.6 µM]	0[11.5 µM]	0[11.2 µM]	0[11.2 µM]
CCCc1cc(=O)[nH]c(Nc2ccc(C(=O)O)cc2)n1	0	0	0	0	0
COc1ccc(-c2[nH]c(-c3ccccc3)nc2SCC(=O)Nc2ccc3c(c2)OCCO3)cc1	?	8.9µM[quencher]	?	0	0
Cc1ccc(NC(=O)CSc2nnc(-c3cc4occc4n3C)n2-c2ccccc2C)c(Cl)c1	0	0	0	0	0
CCCOc1cccc(NC(=O)c2c(-c3ccccc3Cl)noc2C)c1	?	0	0	0	0
CN(C)c1cc(N/N=C/c2ccc(Cl)cc2)nc(N(C)C)n1	0	?	14µM	0	0
O=C(NN1C(=O)/C(=C/c2cccs2)SC1=S)c1ccncc1	0	0	?	0	0
CCOc1ccc(NC(=O)Cn2c(=O)n(Cc3ccc(C(=O)NCc4ccc5c(c4)OCO5)cc3)c(=O)c3ccccc32)cc1	28µM	0	0	0	0
CCCCNc1nc(C)nc2c1nc(C)n2CCC	0	0	0	0	0
Cc1ccc(C)c(CN2CCCN(Cc3ccc(F)cc3)S2(=O)=O)c1	0	0	0	0	0
COC(=O)c1[nH]c2ccc(Cl)cc2c1NC(=O)CN1CCc2cc(OC)c(OC)cc2C1	0	18µM[quencher]	?	0	0
CCc1ccc(NC(=O)CCn2c(=O)c3cccn3c3ccccc32)cc1	0	0	0	0	0
Cc1cc2ccccc2n1CCNC(=O)c1ccc(S(=O)(=O)N2CCCCC2)cc1	0	0	0	0	45µM[fluorescent]
CC1CCCO1 (configuration not stated)	-	-	-	0	0
COC(=O)/C(=C/Nc1ccccc1)[N+](=O)[O-]	0	0	0	0	0

Bioassay records from PubChem BioAssay.
